# According to PubChem BioAssay:
# Calls of active or inactive are those of the source. Unless noted, the rule behind the calls is not given here.
# Tests used:
# [1] = test system: Wnt5a (protein binding on small-molecule microarray); assay: Wnt5a binders on small-molecule microarray, primary screen, biophysical, 635/667 nm fluorescence (AID 1142); conditions: 635 nm fluorescence, higher = more signal;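 note: fluorescence read at 667 nm with signal to noise per printed feature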
# [2] = cell viability in Huh7 cells, primary screen, cytotoxicity control for HCV replication inhibitor project, CellTiter-Glo luminescence, basal, 48 h (AID 1143); conditions: Huh7 HCV replicon, higher = more signal, called active from +8 up or from −8 down;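 note: Huh7 hepatoma cells carrying a hepatitis C replication reporter with no stimulus; test concentration not given here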
# [3] = P. aeruginosa biofilm formation inhibitors, primary screen, PAO1 strain, BacTiter-Glo luminescence, LB-PBS (AID 1144); conditions: 12 h, higher = more signal
# [4] = CREB reporter modulators without forskolin, primary screen, cell-based, PC12, CRE-LacZ reporter, unstimulated (AID 1145); conditions: no forskolin, luminescence, 4.5 h, higher = more signal, called active from +8 up or from −8 down
# [5] = CREB reporter modulators under forskolin, primary screen, cell-based, PC12, CRE-LacZ reporter, forskolin-stimulated (AID 1146); conditions: luminescence, 4.5 h, higher = more signal, called active from +8 up or from −8 down;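 note: PC12 cells with 6xCRE LacZ reporter stimulated by forskolin 10 µM; beta-galactosidase reporter signal reflecting CREB driven transcription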
# [6] = target: Streptavidin (Streptomyces avidinii) (UniProt P22629); assay: streptavidin binders on small-molecule microarray, primary screen, artefact control for SMM compound annotation, biophysical, 635/667 nm fluorescence (AID 1147); conditions: streptavidin binding, higher = more signal;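 note: signal reflects streptavidin binding to arrayed compounds as a control protein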
# Chain of Streptavidin (Streptomyces avidinii) (P22629 whole entry, looked up): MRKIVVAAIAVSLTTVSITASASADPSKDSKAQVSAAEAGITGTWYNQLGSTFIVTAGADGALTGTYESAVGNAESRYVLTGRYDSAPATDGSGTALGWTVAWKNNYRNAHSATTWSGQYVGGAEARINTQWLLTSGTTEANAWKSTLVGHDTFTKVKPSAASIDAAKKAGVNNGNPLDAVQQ
# [7] = small-molecule binders of probe aInhba, primary screen, biochemical, small-molecule microarray, 635/667 nm fluorescence (AID 1148); conditions: higher = more signal;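 note: score merges 667nm spot fluorescence with signal-to-noise for antibody binding to printed compounds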
# Torsin-1A (Homo sapiens) [8] = target: Torsin-1A (Homo sapiens) (UniProt O14656); assay: torsin A binders from cell lysate, primary screen, small-molecule microarray, wild-type, 635/667 nm (AID 1149); conditions: COS7 hTOR1A-WT lysate, 635 nm fluorescence, higher = more signal
# Chain of Torsin-1A (Homo sapiens) (O14656 whole entry, looked up): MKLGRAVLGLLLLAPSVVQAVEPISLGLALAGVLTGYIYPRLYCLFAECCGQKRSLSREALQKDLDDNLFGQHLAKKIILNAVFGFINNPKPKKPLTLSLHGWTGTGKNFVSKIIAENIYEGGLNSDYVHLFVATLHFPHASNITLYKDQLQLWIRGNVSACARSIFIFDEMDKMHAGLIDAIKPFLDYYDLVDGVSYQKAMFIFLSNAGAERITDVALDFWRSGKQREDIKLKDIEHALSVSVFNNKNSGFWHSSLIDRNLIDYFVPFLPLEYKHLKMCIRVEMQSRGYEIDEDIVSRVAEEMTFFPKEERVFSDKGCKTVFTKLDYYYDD
# Torsin-1A (Homo sapiens) [9] = target: Torsin-1A (Homo sapiens) (UniProt O14656); assay: small-molecule binders of mutant TOR1A in lysate, primary screen, cell lysate, small-molecule microarray, COS7 lysate, 635/667 nm fluorescence (AID 1150); conditions: COS7 hTOR1A mutant lysate, 635 nm fluorescence, higher = more signal;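 note: score pools 667 nm emission and signal to noise measuring lysate protein binding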
# [10] = test system: Sonic hedgehog protein (Shh); assay: small-molecule binders of Shh protein, primary screen, biochemical, small-molecule microarray, 635/667 nm fluorescence (AID 1151); conditions: small-molecule microarray binding, 635 nm fluorescence; higher = more signal;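 note: Shh protein binding to compounds spotted on small-molecule microarray slides; score combines spot fluorescence intensity with signal-to-noise across triplicate slides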
# [11] = E. coli DRC41 culture turbidity changes, primary screen, E. coli filamentation inducer project, strain DRC41, OD650, 48 h (AID 1152);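 note: E. coli MC1000 strain DRC41 lacking acrAB efflux pump and sulA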; conditions: E. coli DRC41 (acrAB sulA), higher = more signal, called active from +8 up or from −8 down
# [12] = small-molecule binders of probe aLefty1, primary screen, biochemical, small-molecule microarray, 635/667 nm fluorescence (AID 1153); conditions: higher = more signal;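 note: score merges spot fluorescence with signal-to-noise ratio from the scanned slide images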
# [13] = PSAC antagonists in infected red cells, primary screen, cell-based, P. falciparum Indochina, OD700, 1 h (AID 1154); conditions: P. falciparum Indochina infected RBC osmotic lysis, higher = more signal, called active from +8 up or from −8 down
# [14] = PSAC antagonists in infected red cells, primary screen, cell-based, P. falciparum Indochina, OD700, 2 h (AID 1155);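 note: lysis reports solute entry through the parasite surface anion channel PSAC; channel blockers reduce lysis of infected cells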; conditions: P. falciparum Indochina infected erythrocytes, osmotic lysis OD700; higher = more signal, called active from +8 up or from −8 down
# [15] = osmotic lysis modulators in infected erythrocytes, primary screen, PSAC antagonist project, cell-based, P. falciparum Indochina, OD700, 3 h (AID 1156); conditions: higher = more signal, called active from +8 up or from −8 down
# [16] = PSAC antagonists in infected red cells, primary screen, cell-based, P. falciparum Indochina, OD700, 18 h (AID 1157); conditions: P. falciparum Indochina infected erythrocytes, osmotic lysis OD700, 18 h; higher = more signal, called active from +8 up or from −8 down
# [17] = modulators of S6 phosphorylation in cells, primary screen, cell-based, A549, cytoblot, luminescence, serum-stimulated (AID 1158); conditions: A549 phospho-S6 cytoblot, 5 h, higher = more signal;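 note: serum-stimulated A549 lung adenocarcinoma cells; signal is phosphorylated S6 detected by cytoblot immunostaining with HRP secondary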
# [18] = target: NADPH oxidase 2 (Homo sapiens) (UniProt P04839); assay: NOX2-dependent H2O2 signal modulators, primary screen, NOX inhibitor project, cell-based, HEK293-NOX2, PMA-stimulated, Amplex Red fluorescence (AID 1159); conditions: 45 min, higher = more signal, called active from +8 up or from −8 down; note: test concentration not given here
# Chain of NADPH oxidase 2 (Homo sapiens) (P04839 whole entry, looked up): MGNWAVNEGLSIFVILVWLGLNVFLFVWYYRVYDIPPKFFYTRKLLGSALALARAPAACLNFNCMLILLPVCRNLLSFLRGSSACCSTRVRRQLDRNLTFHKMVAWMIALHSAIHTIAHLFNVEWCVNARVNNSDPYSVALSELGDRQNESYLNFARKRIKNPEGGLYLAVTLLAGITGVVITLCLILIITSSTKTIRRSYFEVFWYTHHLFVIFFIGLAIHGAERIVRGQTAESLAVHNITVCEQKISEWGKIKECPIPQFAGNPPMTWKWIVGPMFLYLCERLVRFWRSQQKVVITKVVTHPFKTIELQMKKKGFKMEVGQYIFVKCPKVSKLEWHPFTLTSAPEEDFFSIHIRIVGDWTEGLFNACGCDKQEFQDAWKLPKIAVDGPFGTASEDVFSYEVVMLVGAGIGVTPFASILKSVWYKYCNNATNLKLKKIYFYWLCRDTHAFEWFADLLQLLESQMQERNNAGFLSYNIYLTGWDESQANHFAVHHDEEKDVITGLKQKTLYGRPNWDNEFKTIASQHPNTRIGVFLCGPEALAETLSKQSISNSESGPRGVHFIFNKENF
# [19] = target: NADPH oxidase 4 (Homo sapiens) (UniProt Q9NPH5); assay: NOX4-dependent H2O2 signal modulators, primary screen, NOX inhibitor project, cell-based, HEK293-NOX4, tetracycline-induced, Amplex Red fluorescence (AID 1160); conditions: 45 min, higher = more signal, called active from +8 up or from −8 down
# Chain of NADPH oxidase 4 (Homo sapiens) (Q9NPH5 whole entry, looked up): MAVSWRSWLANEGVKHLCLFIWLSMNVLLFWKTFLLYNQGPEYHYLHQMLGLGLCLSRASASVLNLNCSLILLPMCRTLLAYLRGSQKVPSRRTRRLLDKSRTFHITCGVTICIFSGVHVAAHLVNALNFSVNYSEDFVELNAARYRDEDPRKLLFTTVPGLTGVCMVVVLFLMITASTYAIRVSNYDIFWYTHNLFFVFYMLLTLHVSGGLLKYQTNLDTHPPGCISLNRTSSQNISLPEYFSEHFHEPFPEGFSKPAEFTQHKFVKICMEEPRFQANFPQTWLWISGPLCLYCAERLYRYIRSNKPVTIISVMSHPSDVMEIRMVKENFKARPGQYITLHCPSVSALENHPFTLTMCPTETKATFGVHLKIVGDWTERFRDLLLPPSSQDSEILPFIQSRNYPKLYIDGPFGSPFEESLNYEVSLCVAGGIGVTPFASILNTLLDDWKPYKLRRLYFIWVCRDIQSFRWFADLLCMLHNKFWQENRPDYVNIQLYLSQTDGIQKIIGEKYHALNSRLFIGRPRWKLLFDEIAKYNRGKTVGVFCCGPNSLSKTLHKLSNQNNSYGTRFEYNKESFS
# [20] = target: NADPH oxidase 5 (Homo sapiens) (UniProt Q96PH1); assay: NOX5-dependent H2O2 signal modulators, primary screen, NOX inhibitor project, cell-based, HEK293-NOX5, Amplex Red fluorescence (AID 1161); conditions: HEK293-NOX5, ionomycin, 45 min, higher = more signal
# Chain of NADPH oxidase 5 (Homo sapiens) (Q96PH1 whole entry, looked up): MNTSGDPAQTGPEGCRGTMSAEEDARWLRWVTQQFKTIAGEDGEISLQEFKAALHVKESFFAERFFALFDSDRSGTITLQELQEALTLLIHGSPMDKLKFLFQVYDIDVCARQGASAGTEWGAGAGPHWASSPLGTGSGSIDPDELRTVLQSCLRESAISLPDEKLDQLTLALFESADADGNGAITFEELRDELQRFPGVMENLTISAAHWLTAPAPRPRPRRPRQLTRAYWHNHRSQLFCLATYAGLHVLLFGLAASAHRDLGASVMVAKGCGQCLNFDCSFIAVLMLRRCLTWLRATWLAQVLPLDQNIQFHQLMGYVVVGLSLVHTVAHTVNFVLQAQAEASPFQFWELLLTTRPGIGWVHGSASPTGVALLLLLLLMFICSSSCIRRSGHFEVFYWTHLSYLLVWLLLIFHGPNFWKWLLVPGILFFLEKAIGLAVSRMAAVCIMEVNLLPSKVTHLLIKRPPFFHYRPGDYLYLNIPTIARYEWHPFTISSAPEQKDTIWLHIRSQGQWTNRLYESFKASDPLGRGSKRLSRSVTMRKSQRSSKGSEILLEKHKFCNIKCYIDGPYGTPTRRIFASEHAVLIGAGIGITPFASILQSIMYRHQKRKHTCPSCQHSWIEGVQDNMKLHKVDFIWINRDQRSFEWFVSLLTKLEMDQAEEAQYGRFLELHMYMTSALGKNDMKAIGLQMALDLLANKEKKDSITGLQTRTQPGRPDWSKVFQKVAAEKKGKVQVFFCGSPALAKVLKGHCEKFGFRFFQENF
smiles,measurement,setting,value
CN(C)C(=O)[C@]1(CCC(=O)OC(C)(C)C)N=C(c2ccc(OCCCO)cc2)O[C@@H]1c1ccccc1CN=[N+]=[N-],composite z-score,[1],1.44
same,z-score,[2],-1.5 (inactive)
same,z-score,[3],-1.42 (inactive)
same,z-score,[4],-0.744 (inactive)
same,z-score,[5],-0.147 (inactive)
same,composite z-score,[6],0.588
same,composite z-score,[7],-0.071
same,composite z-score,Torsin-1A (Homo sapiens) [8],1.53
same,composite z-score,Torsin-1A (Homo sapiens) [9],1.24
same,composite z-score,[10],-0.646
same,z-score,[11],0.636 (inactive)
same,composite z-score,[12],-0.182
same,z-score,[13],29.8 (active)
same,z-score,[14],25.2 (active)
same,z-score,[15],2.29 (inactive)
same,z-score,[16],3.77 (inactive)
same,z-score,[17],-0.175
same,z-score,[18],0.629 (inactive)
same,z-score,[19],2.22 (inactive)
same,z-score,[20],1.19
N#Cc1ccc(NN2C(C(O)c3ccc(Br)cc3)C=CC3C(=O)N(c4ccccc4)C(=O)C32)cc1 (stereo not given),composite z-score,[1],0.395
same,z-score,[2],-0.35 (inactive)
same,z-score,[3],-1.3 (inactive)
same,z-score,[4],0.0535 (inactive)
same,z-score,[5],-0.36 (inactive)
same,composite z-score,[6],0.843
same,composite z-score,[7],0.222
same,composite z-score,Torsin-1A (Homo sapiens) [8],0.441
same,composite z-score,Torsin-1A (Homo sapiens) [9],0.604
same,composite z-score,[10],0.834
same,z-score,[11],-0.922 (inactive)
same,composite z-score,[12],0.57
same,z-score,[13],14.8 (active)
same,z-score,[14],2.9 (inactive)
same,z-score,[15],0.419 (inactive)
same,z-score,[16],-0.348 (inactive)
same,z-score,[17],0.717
same,z-score,[18],-2.6 (inactive)
same,z-score,[19],-4.29 (inactive)
same,z-score,[20],-3.45
CCOC(=O)C[C@H]1[C@H](OC(=O)c2ccc(C(=O)c3ccccc3)cc2)[C@@H](NC(=O)CC(C)C)c2cc(OCCCO)ccc2N1C(=O)c1ccccc1,composite z-score,[1],0.154
same,z-score,[2],-0.133 (inactive)
same,z-score,[3],-0.367 (inactive)
same,z-score,[4],3.01 (inactive)
same,z-score,[5],-0.443 (inactive)
same,composite z-score,[6],1.17
same,composite z-score,[7],-0.0131
same,composite z-score,Torsin-1A (Homo sapiens) [8],0.125
same,composite z-score,Torsin-1A (Homo sapiens) [9],0.442
same,composite z-score,[10],1.32
same,z-score,[11],-0.804 (inactive)
same,composite z-score,[12],-0.191
same,z-score,[13],1.06 (inactive)
same,z-score,[14],0.966 (inactive)
same,z-score,[15],-0.416 (inactive)
same,z-score,[16],0.26 (inactive)
same,z-score,[17],-0.163
same,z-score,[18],1.49 (inactive)
same,z-score,[19],0.861 (inactive)
same,z-score,[20],1.24
C=CCC(OC(C)=O)[C@@H]1[C@@H](N(Cc2ccc(-c3cccc(C(F)(F)F)c3)o2)C(=O)Cc2ccc(OC)cc2)c2cc(OCCCO)ccc2N1C(=O)c1ccc(-c2ccccc2)cc1 (stereo not given in full),composite z-score,[1],0.0179
same,z-score,[2],-1.28 (inactive)
same,z-score,[3],0.198 (inactive)
same,z-score,[4],1.15 (inactive)
same,z-score,[5],0.393 (inactive)
same,composite z-score,[6],1.31
same,composite z-score,[7],0.153
same,composite z-score,Torsin-1A (Homo sapiens) [8],-0.368
same,composite z-score,Torsin-1A (Homo sapiens) [9],-0.38
same,composite z-score,[10],0.439
same,z-score,[11],-1.12 (inactive)
same,composite z-score,[12],0.235
same,z-score,[13],0.922 (inactive)
same,z-score,[14],-0.393 (inactive)
same,z-score,[15],1.81 (inactive)
same,z-score,[16],0.0651 (inactive)
same,z-score,[17],-0.199
same,z-score,[18],-1.2 (inactive)
same,z-score,[19],-1.15 (inactive)
same,z-score,[20],-1.35
CCCCC(O)C1C=CC2C(=O)N(C)C(=O)C2N1N(c1ccccc1)c1ccccc1 (stereo not given),composite z-score,[1],0.29
same,z-score,[2],-0.975 (inactive)
same,z-score,[3],0.092 (inactive)
same,z-score,[4],1.59 (inactive)
same,z-score,[5],0.281 (inactive)
same,composite z-score,[6],0.971
same,composite z-score,[7],0.0075
same,composite z-score,Torsin-1A (Homo sapiens) [8],0.14
same,composite z-score,Torsin-1A (Homo sapiens) [9],0.464
same,composite z-score,[10],0.471
same,z-score,[11],-2.15 (inactive)
same,composite z-score,[12],0.475
same,z-score,[13],3.81 (inactive)
same,z-score,[14],1 (inactive)
same,z-score,[15],1.3 (inactive)
same,z-score,[16],0.951 (inactive)
same,z-score,[17],-1.05
same,z-score,[18],-0.334 (inactive)
same,z-score,[19],-1.98 (inactive)
same,z-score,[20],-0.376
CC#CCO[Si](C#Cc1ccccc1)(C(C)C)C(C)C,composite z-score,[1],-0.254
same,z-score,[2],-1.35 (inactive)
same,z-score,[3],0.687 (inactive)
same,z-score,[4],-0.985 (inactive)
same,z-score,[5],0.852 (inactive)
same,composite z-score,[6],-1.07
same,composite z-score,[7],-0.106
same,composite z-score,Torsin-1A (Homo sapiens) [8],-1.43
same,composite z-score,Torsin-1A (Homo sapiens) [9],-0.811
same,composite z-score,[10],0.12
same,z-score,[11],-0.112 (inactive)
same,composite z-score,[12],-0.193
same,z-score,[13],0.175 (inactive)
same,z-score,[14],-0.286 (inactive)
same,z-score,[15],-0.975 (inactive)
same,z-score,[16],-0.4 (inactive)
same,z-score,[17],-1.16
same,z-score,[18],-2.19 (inactive)
same,z-score,[19],-0.176 (inactive)
same,z-score,[20],-0.624
CC(C)=C1C(=O)C(c2ccccc2)=C2CN3C(=O)N(CCc4ccccc4)C(=O)[C@]3(Cc3ccc(C(F)(F)F)cc3)[C@H]21,composite z-score,[1],-0.199
same,z-score,[2],-0.28 (inactive)
same,z-score,[3],0.408 (inactive)
same,z-score,[4],0.966 (inactive)
same,z-score,[5],0.96 (inactive)
same,composite z-score,[6],0.37
same,composite z-score,[7],0.23
same,composite z-score,Torsin-1A (Homo sapiens) [8],-0.0473
same,composite z-score,Torsin-1A (Homo sapiens) [9],-0.336
same,composite z-score,[10],-1.18
same,z-score,[11],-2.19 (inactive)
same,composite z-score,[12],0.522
same,z-score,[13],22.3 (active)
same,z-score,[14],5.86 (inactive)
same,z-score,[15],0.511 (inactive)
same,z-score,[16],1.21 (inactive)
same,z-score,[17],-0.558
same,z-score,[18],-0.12 (inactive)
same,z-score,[19],-1.21 (inactive)
same,z-score,[20],-0.226
CC(C)C(CO)N1C(=O)[C@@H]2C3C(=O)OCCC/C=C\[C@H]3OC23C=CCN(c2ccc4ccccc4c2)C(=O)[C@@H]13 (stereo not given in full),composite z-score,[1],-0.4
same,z-score,[2],-0.567 (inactive)
same,z-score,[3],1.09 (inactive)
same,z-score,[4],-0.761 (inactive)
same,z-score,[5],-0.137 (inactive)
same,composite z-score,[6],-0.537
same,composite z-score,[7],-0.0695
same,composite z-score,Torsin-1A (Homo sapiens) [8],-1.83
same,composite z-score,Torsin-1A (Homo sapiens) [9],-0.801
same,composite z-score,[10],0.41
same,z-score,[11],-0.546 (inactive)
same,composite z-score,[12],0.0533
same,z-score,[13],1.03 (inactive)
same,z-score,[14],0.36 (inactive)
same,z-score,[15],0.204 (inactive)
same,z-score,[16],0.478 (inactive)
same,z-score,[17],-0.428
same,z-score,[18],1.77 (inactive)
same,z-score,[19],0.767 (inactive)
same,z-score,[20],1.69
C#Cc1cc2ccccc2oc1=O,composite z-score,[1],-0.365
same,z-score,[2],-0.692 (inactive)
same,z-score,[3],0.534 (inactive)
same,z-score,[4],0.136 (inactive)
same,z-score,[5],6.19 (inactive)
same,composite z-score,[6],-1.47
same,composite z-score,[7],-0.149
same,composite z-score,Torsin-1A (Homo sapiens) [8],0.173
same,composite z-score,Torsin-1A (Homo sapiens) [9],-0.539
same,composite z-score,[10],-1.45
same,z-score,[11],-1.44 (inactive)
same,composite z-score,[12],0.228
same,z-score,[13],3.02 (inactive)
same,z-score,[14],0.858 (inactive)
same,z-score,[15],0.898 (inactive)
same,z-score,[16],0.656 (inactive)
same,z-score,[17],-0.668
same,z-score,[18],0.0724 (inactive)
same,z-score,[19],-1.35 (inactive)
same,z-score,[20],-0.807
